From PubChem BioAssay (NCI)
This is part of a sample that, as a whole, favours compounds with a hit. Of some 83,000 tested, about 20% had one in any assay.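 Values shown are percent growth following 48 h exposure of cells in 96-well plates to a single concentration of compound; below 10 was considered active.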 Values without a mark were called inactive. Calls of active or inactive are those of the source.

tested on: HL-60(TB) leukemia; test: NCI-60 one-dose screen, 48 h (100 = growth as untreated, 0 = no growth, -100 = all killed); conditions: 10 µM unless noted

SMILES | growth
Nc1nc(SN=Nc2ccc(S(N)(=O)=O)cc2)c2[nH]cnc2n1 | -16% (active)
Clc1ccc(Nc2ccnc(NCCNc3ccnc4cc(Cl)ccc34)n2)cc1 | -71% (active)
CCN(CC)CCNC(=O)C(F)(F)C(F)(F)C(F)(F)F | 108%
Cc1cc(Cc2cc(C)c(O)c(C)c2)cc(C)c1O | 15.6%
O=C(Nc1ccccc1O)c1ccccc1Nc1ccnc(C(F)(F)F)c1 | 68.3%
COc1ccc(NC(=O)c2ccccc2-c2ccccc2)c(C(N)=O)c1 | -17.9% (active)
CCOC(=O)c1cc2oc(/C=C/c3cc(=O)c4cc(Cl)ccc4o3)cc2[nH]1 | 93%
COc1cc(-c2ccc3cc(OC)c(OC)c(OC)c3c2)cc(OC)c1OC | 67.4%
CSc1nc2sc3c(c2c(=O)n1-c1ccc(C(C)C)cc1)CCC(=O)C3 | 6.88% (active)
O=CC(OC(=O)c1ccccc1)C(OC(=O)c1ccccc1)C(COC(c1ccccc1)(c1ccccc1)c1ccccc1)OC(=O)c1ccccc1 (stereo not given) | -12.3% (active)
S=c1nn[nH]n1C1CCCCC1 | 79.8%
O=C(N/N=C\c1ccc(Cl)cc1Cl)c1ccncc1 | 87.6%
COc1cc(CSc2nc3ccc(C)cc3c(=O)n2Cc2ccccc2)cc(OC)c1OC | 17%
COc1cc(/C=N/Nc2ccc(Br)cc2)cc(OC)c1OC | 33%
S=C(c1ccc2c(c1)OCO2)N1CCN(c2ccccc2Cl)CC1 | 87.6%
CCCCn1c(C)nc2cc(Nc3nc(N4CCCCC4)nc4nc[nH]c34)ccc21 | 78.4%
OC(CSc1ccccc1)CN1CCN(c2cccc(Cl)c2)CC1 (stereo not given) | 85.7%
O=C1/C(=C\c2cn(Cc3ccccc3)c3ccc(Br)cc23)c2ccccc2N1c1c(Cl)cccc1Cl | 97%
CC(C)OP(=O)(CCC(=O)c1c[nH]c2ccccc12)OC(C)C | 92.2%
C#Cc1ccc(-n2c(/C=C/c3cc(OC)c(OC)c(OC)c3)nc3ncccc3c2=O)cc1 | 26.5%

SMILES | growth
CCN(CC)CCCNC(=O)c1ccc(N)cc1O | 82.4%
CCc1ccc(C(=Nc2ccc(N(C)C(=O)CN3CCN(C)CC3)cc2)c2c(O)[nH]c3ccc(C(=O)OC)cc23)cc1 | -67% (active)
N#Cc1c(Cl)nc(SCC2CO2)nc1-c1ccccc1 (stereo not given) | 105%
COc1cc(NC(=O)c2sc3nc4c(cc3c2N)C(O)CCC4)cc(OC)c1 (stereo not given) | 73.2%
CC(=O)Oc1ccc(OC(C)=O)c2ccccc12 | -17.4% (active)
C/C=C/C(N)=O | 107%
C=C(C)[C@@H]1CC[C@]2(C(N)=O)CC[C@]3(C)[C@H](CC[C@@H]4[C@@]5(C)CC[C@H](OCCC#N)C(C)(C)[C@@H]5CC[C@]43C)[C@@H]12 | 99.9%
O=C(CN1C(=O)/C(=C/c2ccc(Cl)cc2)SC1=S)NCCCN1CCOCC1 | 98.7%
Cc1ccnc(Nc2nc3ccccc3[nH]2)n1 | 87%
CN1CCN(Cn2nc(-c3cc(Cl)cc(Cl)c3Cl)oc2=S)CC1 | 82%
COc1ccc2nc(C)cc(Sc3nc4ccccc4s3)c2c1 | 6.64% (active)
C=C1C(=O)O[C@H]2[C@H]1CC/C(CNC(=O)c1c[nH]c3ccc(F)cc13)=C\CC[C@@]1(C)O[C@@H]21 | -35% (active)
COc1ccc(-c2nn(-c3ccc(NC(=O)c4ccc(Cl)c(C(F)(F)F)c4)cc3)cc2-c2ccncc2)cc1Cl | 2.89% (active)
Cc1nc2ccccc2c(/C=C/c2ccc(Cl)cc2)c1C(=O)/C=C/c1ccccc1 | 5.7% (active)
CCCCCOC(=O)c1ccccc1O | 99.4%
C=C(C=O)[C@@H]1CC=C(C=O)CC1 | -33.2% (active)
CC(=O)Nc1cc(C(c2ccccc2)c2ccccc2)cc(C(c2ccccc2)c2ccccc2)c1C | 53.1%
CN(C)CCCOc1ccc(NC2=C(Cl)C(=O)C(Nc3ccc(OCCCN(C)C)cc3)=C(Cl)C2=O)cc1 | -39.9% (active)
N#Cc1c2c(nc3n[nH]c(N)c13)CCCC2 | 87.3%
CCCN=C1NC(=O)/C(=C/c2nc(-c3ccc(OC)cc3)n3ccccc23)S1 | 79.8%
